Our source for the PBM binding z-score values is the supplement of paper PMC6555819.

This assay deals with VDR:RXRa (NR concentration 270 nM, RXRa partner concentration 90 nM). The assay is described as follows: PBM binding z-score (relative to random genomic background probes); higher = stronger binding; sequences stand for … in GC…GCGATTGACAGCGTAGAATGAAGG
On the procedure:
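Protein-binding microarray (Agilent 4x180K custom design, double-stranded 60-nt probes: 5' GC cap, 34-nt variable region, 24-nt constant primer region; full probe sequence given). Purified or IVT nuclear receptor:RXRα heterodimers (3:1 NR:RXRα, mostly 270:90 nM) or homodimers were incubated for 1 h in PBS with 2% milk and no ligand, then detected with Alexa488 antibodies. Fluorescence from o1-orientation probes (~5 replicates averaged) was converted to z-scores against 500 random hg19 background probes. Variable regions are seed direct-repeat (DR0–DR5) sites, all their single-nucleotide variants and half-site ablations.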
For the sequence CCTACTGGGCCATCAGGACATTGATATCAACGTT, the PBM binding z-score is -0.324. Take TCTCGGAGGACACGAAGGTTAGAGCTTTCCAGAG: the PBM binding z-score was determined as 0.237. The figure for TAGCCTAGGTCAGATCGGGCCAGTACACGCTATA is 0.906; for CAAACTAGGTCACGAAAGGTCAAAGTAGAATGAC it is 6.69; for TCTTGTAGATCAACAGGAGGTTAAGAAGGATCGA it is 0.575. Regarding TCGAGTAGGTTAGTCGGGGCATTTAGCCAACATA, the PBM binding z-score was 2.2.

CATGCTAGGTCAATGGTCAGCTAAAGCAGCTCGC showed a PBM binding z-score of 1.06.

In the case of CCTAGTTGGTCAAGGCCACACACGCTATAGGTAC, the PBM binding z-score came to 0.31. The figure for CAAACTATGTCACAGAGGTCAAAGTCCGTGCGTA is 6.63; for TTAATGAGGTTATAAGATCAGGGAACGTTGCAAA it is 1.27. The figure for AGTCAAAGTTCATCTAGGAAACGTAAGATATGCT is 4.66; for CGTCCCAGGTCAAGGTCAGTGAAAGAGACTCGAA it is 3.85; for CGAAAGAGGGCATGAGTTGATAGCAAATGCCGAT it is 1.22.

The sequence TCTAGTTGGACACGGAGGTCACACACGACGGGTA yielded a PBM binding z-score of 3.76. The figure for ACTTACGCGTCAACGAGGTTATAGCACGCGTATA is 3.57; for CGTCCAAGGCCAAGGTCAGTGAAAGAGACTCGAA it is 1.15; for GCTGCTAGGACAGGTTGGTCAGCTAACGGGTACG it is -0.674.

In the case of TCTCGGAGGACAAGAAAGGTCAGAGCTCGACATC, the PBM binding z-score was found to be 2.67. The figure for GCAGTCAGGTGAAACGCAGGTAACTCAGGGTGGC is -0.464; for ACTAGCAGGCCAAGTTTGGGTCACCCAAACAAAG it is 1.13. The figure for TCGAGAAGGTTACCAATGGGGCATTCAGCTTTCT is 0.778; for CGAACGAGGGCATGAGATGATAGCAAATGCCGAT it is 0.478. Consider TCTAGCAGGCCGGAGGGTCACTCAAGAGGTACGG, for which the PBM binding z-score amounted to 1.03. The figure for CAAACTAGGTCAACGGTCAAAGTCGAGCCAACCA is 2.71; for ATACCAAGGTGATCGCGAGGTCGTTGATACTAAC it is 3.37; for GCATATAGGTAACACAAGGTGAAAGTCCGATTGT it is 0.418. The figure for CCTGCTAGGTGAATGGTCAGCTAAAGCAGCTCGC is -0.699. Consider ATCTCTAGGGAAAGATAGTTCAGTGAATGCAAAT, for which the PBM binding z-score worked out at 0.156. Take CCTAGTGGGTCAAGGTCACACACGCTATAGGTAC: the PBM binding z-score was 4.64. The figure for AGTCAAAGTTCATCTAGGTAACGTGAGATATGCT is 5.17; for AGAACGAGGGCAATGAGGTGATAGCACGGGTGGC it is 3.78. The figure for ATCTCTAAGTAACCAAGTTCAGTGAATGCCGAAC is 2; for GCTCCGAGGACAAGGTCAGAGCTTTGTCCGTAGA it is 1.43; for TGAATGAGGCTATAAGATCAGGGAACGTTGCAAA it is -0.38. The figure for GCTAGGAGGACAAGGTCAGAGCTTTGTCCGTAGA is 1.4; for ACTGTTAGTTGACTTAGGGCAACCGATACGACGC it is 0.59; for ATCGAAAGGTCTACGAGGTGAGTATACACCGTTT it is 1.6. For CGAACTAGGTCAAGGACAATGAATCTCCGCACGC, the PBM binding z-score stood at 1.49. The figure for ATCTCTAGGTAAAAGTTCAGTGCATCCCGAGGAT is 1.69; for CCTAGCAGGTCAATCTGGGTCACTCAAGGCTTGA it is 4.94.
